# Experimental data published in publication PMC7862700, “An all-to-all approach to the identification of sequence-specific readers for epigenetic DNA modifications on cytosine”.
# Legend:
# Assay in all cases: DAPPL (digital affinity profiling via proximity ligation, sequencing); 10 mM Tris-HCl pH 7.5, 50 mM NaCl, 1 mM DTT, 4% glycerol, room temperature, 30 min; GST-TFs on glutathione beads, 16-mer random dsDNA library, 0.1% formaldehyde crosslink after washing; high values mean tight binding
# FLI1 = molecular target: T1, FLI1 (Homo sapiens, UniProt Q01543 1-452); conditions: protein: recombinant; tags: N-terminal GST; dsDNA, one strand shown
# T1 sequence: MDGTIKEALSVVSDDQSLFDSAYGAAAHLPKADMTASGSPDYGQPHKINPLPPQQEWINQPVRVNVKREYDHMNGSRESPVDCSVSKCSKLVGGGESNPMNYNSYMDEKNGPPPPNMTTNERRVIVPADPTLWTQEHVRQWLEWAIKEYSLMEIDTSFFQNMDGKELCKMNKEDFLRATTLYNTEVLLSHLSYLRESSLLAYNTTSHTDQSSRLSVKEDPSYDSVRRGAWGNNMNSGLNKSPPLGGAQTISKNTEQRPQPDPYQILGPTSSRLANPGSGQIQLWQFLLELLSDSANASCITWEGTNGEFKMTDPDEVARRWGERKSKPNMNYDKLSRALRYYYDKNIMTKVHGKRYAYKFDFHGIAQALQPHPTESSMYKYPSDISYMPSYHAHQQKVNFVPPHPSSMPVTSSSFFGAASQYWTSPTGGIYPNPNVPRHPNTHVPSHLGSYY
# Procedure, shortened: (§1)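 Beads coated with glutathione captured GST-fused human transcription factors that had been expressed in yeast, and the factors were then given DNA barcodes and pooled with a tag-only sample. The pools were incubated with 200 nmole of a random double-stranded 16-mer DNA library in Tris/NaCl/DTT/glycerol buffer for 30 min at room temperature, washed, crosslinked with 0.1% formaldehyde and proximity-ligated with BsaI/T4 ligase at 37 °C for 1 h. PCR amplification and Illumina NextSeq500 sequencing came last. Binding signal is each hexamer's read frequency for a factor divided by its frequency for the tag-only sample.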
# ELK1 = molecular target: T2, ELK1 (Homo sapiens, UniProt P19419 1-428); conditions: protein: recombinant; tags: N-terminal GST; dsDNA, one strand shown
# T2 sequence: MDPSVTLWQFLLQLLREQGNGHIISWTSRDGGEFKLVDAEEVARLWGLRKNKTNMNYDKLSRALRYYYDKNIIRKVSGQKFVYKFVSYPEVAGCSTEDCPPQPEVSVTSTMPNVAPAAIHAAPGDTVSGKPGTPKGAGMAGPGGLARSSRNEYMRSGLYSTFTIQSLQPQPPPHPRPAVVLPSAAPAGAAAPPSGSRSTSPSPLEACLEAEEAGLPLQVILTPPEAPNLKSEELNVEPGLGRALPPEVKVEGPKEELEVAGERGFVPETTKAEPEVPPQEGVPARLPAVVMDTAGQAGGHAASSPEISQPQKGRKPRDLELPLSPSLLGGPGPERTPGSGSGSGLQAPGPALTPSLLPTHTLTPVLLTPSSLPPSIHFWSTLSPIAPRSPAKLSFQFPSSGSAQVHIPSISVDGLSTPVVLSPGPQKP
# Procedure, shortened: as §1
# GABPA = molecular target: T3, GABPA (Homo sapiens, UniProt Q06546 1-454); conditions: protein: recombinant; tags: N-terminal GST; dsDNA, one strand shown
# T3 sequence: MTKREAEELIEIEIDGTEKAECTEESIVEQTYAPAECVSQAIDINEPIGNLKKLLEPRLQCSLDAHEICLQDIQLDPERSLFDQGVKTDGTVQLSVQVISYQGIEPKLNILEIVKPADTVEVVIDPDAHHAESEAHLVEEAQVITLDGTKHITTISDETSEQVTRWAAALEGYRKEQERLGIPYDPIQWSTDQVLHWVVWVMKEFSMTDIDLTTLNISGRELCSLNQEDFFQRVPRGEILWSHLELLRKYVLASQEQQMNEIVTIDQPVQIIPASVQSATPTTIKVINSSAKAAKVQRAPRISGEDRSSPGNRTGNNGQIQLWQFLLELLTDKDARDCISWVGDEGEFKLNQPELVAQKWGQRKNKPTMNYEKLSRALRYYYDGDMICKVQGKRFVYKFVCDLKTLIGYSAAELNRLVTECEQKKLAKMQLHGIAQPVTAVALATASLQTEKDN
# Procedure, shortened: as §1
# ERG = molecular target: T4, ERG (Homo sapiens, UniProt P11308 1-479); conditions: protein: recombinant; tags: N-terminal GST; dsDNA, one strand shown
# T4 sequence: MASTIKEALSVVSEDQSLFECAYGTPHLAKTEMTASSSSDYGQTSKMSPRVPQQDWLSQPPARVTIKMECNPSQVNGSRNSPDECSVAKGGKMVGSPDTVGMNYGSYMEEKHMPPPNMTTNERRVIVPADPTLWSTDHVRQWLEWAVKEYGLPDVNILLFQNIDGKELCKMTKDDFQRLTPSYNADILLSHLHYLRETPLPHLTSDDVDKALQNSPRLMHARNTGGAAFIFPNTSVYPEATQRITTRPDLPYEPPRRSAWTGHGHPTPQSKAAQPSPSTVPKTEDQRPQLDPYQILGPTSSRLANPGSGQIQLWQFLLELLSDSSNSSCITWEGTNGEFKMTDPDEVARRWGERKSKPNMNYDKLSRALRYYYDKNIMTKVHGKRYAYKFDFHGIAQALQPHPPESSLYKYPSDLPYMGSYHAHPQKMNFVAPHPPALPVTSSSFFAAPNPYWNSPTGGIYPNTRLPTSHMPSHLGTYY
# Procedure, shortened: as §1
# ELF1 = ELF1 (Homo sapiens, UniProt P32519 1-619); conditions: protein: recombinant; tags: N-terminal GST; dsDNA, one strand shown
# Sequence of ELF1 (P32519 whole entry): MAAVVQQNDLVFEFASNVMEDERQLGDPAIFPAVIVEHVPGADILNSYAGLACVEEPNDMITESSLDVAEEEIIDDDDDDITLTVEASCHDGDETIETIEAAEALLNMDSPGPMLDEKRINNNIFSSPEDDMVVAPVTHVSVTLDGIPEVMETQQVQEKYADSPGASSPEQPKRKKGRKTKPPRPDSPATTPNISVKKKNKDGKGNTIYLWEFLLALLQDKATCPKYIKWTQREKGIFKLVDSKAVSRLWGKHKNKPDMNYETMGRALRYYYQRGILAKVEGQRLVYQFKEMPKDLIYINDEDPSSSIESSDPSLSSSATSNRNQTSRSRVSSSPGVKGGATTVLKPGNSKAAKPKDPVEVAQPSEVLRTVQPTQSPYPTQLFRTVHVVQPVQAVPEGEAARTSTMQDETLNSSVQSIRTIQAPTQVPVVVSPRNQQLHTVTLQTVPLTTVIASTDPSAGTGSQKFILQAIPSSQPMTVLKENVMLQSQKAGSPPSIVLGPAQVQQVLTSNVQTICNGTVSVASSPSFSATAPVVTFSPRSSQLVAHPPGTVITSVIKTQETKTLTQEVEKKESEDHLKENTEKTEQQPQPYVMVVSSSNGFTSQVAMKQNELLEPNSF
# Procedure, shortened: as §1
# EHF = molecular target: T5, EHF (Homo sapiens, UniProt Q9NZC4 1-300); conditions: protein: recombinant; tags: N-terminal GST; dsDNA, one strand shown
# T5 sequence: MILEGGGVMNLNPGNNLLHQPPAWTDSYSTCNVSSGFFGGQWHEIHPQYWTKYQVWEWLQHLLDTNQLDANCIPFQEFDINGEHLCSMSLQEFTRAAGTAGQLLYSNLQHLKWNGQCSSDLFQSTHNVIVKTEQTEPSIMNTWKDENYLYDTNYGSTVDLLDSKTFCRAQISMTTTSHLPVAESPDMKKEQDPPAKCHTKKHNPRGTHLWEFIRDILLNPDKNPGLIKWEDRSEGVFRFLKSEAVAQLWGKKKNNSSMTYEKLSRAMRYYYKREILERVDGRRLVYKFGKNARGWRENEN
# Procedure, shortened: as §1
# SPI1 = SPI1 (Homo sapiens, UniProt P17947 1-270); conditions: protein: recombinant; tags: N-terminal GST; dsDNA, one strand shown
# Procedure, shortened: as §1
# SPIB = SPIB (Homo sapiens, UniProt Q01892 1-262); conditions: protein: recombinant; tags: N-terminal GST; dsDNA, one strand shown
# Sequence of SPIB (Q01892 whole entry): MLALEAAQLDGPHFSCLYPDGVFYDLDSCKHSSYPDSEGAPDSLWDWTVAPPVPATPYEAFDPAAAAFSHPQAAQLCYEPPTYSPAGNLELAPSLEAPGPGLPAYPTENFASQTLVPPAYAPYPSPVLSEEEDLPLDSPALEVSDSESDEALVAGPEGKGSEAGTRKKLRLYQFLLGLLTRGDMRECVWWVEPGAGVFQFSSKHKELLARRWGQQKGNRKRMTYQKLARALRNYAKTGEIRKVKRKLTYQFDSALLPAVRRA
# Procedure, shortened: as §1
# ELK3 = molecular target: T6, ELK3 (Homo sapiens, UniProt P41970 1-407); conditions: protein: recombinant; tags: N-terminal GST; dsDNA, one strand shown
# T6 sequence: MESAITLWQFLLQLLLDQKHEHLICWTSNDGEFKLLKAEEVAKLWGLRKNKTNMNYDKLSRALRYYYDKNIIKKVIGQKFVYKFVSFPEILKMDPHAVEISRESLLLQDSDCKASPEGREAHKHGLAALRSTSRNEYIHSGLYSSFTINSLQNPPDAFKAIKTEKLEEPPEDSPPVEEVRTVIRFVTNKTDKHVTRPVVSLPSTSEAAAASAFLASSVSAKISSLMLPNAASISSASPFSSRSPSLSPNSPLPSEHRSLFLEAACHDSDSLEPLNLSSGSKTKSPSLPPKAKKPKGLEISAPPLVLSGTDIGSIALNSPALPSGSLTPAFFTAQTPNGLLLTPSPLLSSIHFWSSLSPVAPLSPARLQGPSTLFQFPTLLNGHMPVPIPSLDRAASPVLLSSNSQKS
# Procedure, shortened: as §1
# FEV = molecular target: T7, FEV (Homo sapiens, UniProt Q99581 1-238); conditions: protein: recombinant; tags: N-terminal GST; dsDNA, one strand shown
# T7 sequence: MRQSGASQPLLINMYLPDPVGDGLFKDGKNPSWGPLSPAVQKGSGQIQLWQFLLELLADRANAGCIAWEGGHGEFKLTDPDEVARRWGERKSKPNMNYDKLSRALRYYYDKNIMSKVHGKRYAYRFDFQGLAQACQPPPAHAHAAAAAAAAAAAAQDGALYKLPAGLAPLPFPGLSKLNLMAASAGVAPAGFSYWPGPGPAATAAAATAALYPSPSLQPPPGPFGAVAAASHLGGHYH
# Procedure, shortened: as §1
# ETV5 = ETV5 (Homo sapiens, UniProt P41161 1-510); conditions: protein: recombinant; tags: N-terminal GST; dsDNA, one strand shown
# Sequence of ETV5 (P41161 whole entry): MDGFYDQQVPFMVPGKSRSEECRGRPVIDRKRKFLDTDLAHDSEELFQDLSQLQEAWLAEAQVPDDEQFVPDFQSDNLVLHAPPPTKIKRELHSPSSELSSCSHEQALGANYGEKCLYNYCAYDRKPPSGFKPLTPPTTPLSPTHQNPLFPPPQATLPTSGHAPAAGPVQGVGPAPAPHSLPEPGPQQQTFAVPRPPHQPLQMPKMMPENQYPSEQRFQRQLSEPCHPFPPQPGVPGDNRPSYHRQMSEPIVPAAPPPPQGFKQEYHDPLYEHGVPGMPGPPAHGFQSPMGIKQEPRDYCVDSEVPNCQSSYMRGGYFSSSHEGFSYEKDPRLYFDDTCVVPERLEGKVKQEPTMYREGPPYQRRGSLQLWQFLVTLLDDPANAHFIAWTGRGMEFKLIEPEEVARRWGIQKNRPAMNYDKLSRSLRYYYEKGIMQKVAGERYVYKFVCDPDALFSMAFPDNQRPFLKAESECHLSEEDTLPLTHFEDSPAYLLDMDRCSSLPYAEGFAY
# Procedure, shortened: as §1
# HSF1 = HSF1 (Homo sapiens, UniProt Q00613 1-529); conditions: protein: recombinant; tags: N-terminal GST; chain copies: 3; dsDNA, one strand shown
# Sequence of HSF1 (Q00613 whole entry): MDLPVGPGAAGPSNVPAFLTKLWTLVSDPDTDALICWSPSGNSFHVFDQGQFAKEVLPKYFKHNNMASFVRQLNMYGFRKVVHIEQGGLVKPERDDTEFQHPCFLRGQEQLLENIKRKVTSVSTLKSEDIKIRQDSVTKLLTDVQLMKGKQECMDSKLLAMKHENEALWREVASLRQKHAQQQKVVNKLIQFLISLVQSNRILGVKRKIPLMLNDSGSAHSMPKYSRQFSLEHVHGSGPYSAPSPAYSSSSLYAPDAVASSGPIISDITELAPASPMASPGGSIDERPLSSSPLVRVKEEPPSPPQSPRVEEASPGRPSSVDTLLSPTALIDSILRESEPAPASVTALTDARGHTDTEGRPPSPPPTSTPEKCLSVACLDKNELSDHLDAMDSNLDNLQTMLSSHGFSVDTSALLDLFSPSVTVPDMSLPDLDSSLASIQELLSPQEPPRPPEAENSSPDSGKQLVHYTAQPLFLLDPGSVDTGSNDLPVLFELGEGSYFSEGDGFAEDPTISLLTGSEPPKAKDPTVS
# Procedure, shortened: as §1
# SPIC = molecular target: T8, SPIC (Homo sapiens, UniProt Q8N5J4 1-248); conditions: protein: recombinant; tags: N-terminal GST; dsDNA, one strand shown
# T8 sequence: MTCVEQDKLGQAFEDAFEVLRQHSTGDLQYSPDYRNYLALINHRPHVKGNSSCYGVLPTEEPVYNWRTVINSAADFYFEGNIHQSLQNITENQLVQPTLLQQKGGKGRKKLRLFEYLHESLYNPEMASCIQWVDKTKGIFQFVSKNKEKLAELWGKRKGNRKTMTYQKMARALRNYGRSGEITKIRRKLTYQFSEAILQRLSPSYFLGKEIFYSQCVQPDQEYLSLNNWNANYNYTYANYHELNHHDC
# Procedure, shortened: as §1
# ELF4 = ELF4 (Homo sapiens, UniProt Q99607 1-663); conditions: protein: recombinant; tags: N-terminal GST; dsDNA, one strand shown
# Sequence of ELF4 (Q99607 whole entry): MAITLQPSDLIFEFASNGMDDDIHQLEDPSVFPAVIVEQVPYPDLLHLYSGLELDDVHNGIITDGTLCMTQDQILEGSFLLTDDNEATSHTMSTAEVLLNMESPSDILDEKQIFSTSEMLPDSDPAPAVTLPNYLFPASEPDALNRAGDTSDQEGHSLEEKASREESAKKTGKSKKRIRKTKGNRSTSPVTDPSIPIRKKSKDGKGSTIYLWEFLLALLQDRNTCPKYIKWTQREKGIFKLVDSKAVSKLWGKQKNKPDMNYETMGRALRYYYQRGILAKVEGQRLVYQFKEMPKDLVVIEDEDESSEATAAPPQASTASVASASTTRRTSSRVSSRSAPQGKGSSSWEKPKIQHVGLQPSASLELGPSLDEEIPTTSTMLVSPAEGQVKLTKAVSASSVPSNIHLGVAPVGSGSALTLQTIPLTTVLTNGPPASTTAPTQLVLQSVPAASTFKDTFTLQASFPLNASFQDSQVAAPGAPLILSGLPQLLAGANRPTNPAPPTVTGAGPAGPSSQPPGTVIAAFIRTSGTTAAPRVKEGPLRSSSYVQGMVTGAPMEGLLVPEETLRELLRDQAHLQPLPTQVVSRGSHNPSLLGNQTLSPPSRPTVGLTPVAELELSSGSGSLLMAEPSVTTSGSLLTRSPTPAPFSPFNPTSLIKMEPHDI
# Procedure, shortened: as §1
# ELK4 = molecular target: T9, ELK4 (Homo sapiens, UniProt P28324-2 1-405); conditions: protein: recombinant; tags: N-terminal GST; dsDNA, one strand shown
# T9 sequence: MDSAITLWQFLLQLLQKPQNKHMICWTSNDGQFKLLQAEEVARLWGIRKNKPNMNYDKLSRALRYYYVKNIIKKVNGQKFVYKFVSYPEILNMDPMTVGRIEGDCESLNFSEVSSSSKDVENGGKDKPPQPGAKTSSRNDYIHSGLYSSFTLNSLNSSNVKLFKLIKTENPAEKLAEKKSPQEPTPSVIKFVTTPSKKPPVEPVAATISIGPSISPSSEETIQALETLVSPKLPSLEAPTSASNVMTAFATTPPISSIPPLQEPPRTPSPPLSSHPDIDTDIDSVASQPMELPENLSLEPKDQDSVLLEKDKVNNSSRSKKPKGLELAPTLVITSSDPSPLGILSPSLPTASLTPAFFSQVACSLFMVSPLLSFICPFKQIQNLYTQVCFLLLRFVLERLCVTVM
# Procedure, shortened: as §1
# ETV2 = molecular target: T10, ETV2 (Homo sapiens, UniProt O00321 1-342); conditions: protein: recombinant; tags: N-terminal GST; dsDNA, one strand shown
# T10 sequence: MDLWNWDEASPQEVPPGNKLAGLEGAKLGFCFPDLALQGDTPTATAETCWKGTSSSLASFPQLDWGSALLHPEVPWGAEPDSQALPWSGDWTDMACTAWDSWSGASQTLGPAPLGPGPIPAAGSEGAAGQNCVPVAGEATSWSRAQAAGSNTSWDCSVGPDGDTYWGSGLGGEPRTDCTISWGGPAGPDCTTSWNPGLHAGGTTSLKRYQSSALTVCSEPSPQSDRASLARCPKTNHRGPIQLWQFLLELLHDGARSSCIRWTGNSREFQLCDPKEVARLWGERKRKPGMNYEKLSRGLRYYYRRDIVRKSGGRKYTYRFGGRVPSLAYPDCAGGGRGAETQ
# Procedure, shortened: as §1
# ELF3 = molecular target: T11, ELF3 (Homo sapiens, UniProt P78545 1-371); conditions: protein: recombinant; tags: N-terminal GST; dsDNA, one strand shown
# T11 sequence: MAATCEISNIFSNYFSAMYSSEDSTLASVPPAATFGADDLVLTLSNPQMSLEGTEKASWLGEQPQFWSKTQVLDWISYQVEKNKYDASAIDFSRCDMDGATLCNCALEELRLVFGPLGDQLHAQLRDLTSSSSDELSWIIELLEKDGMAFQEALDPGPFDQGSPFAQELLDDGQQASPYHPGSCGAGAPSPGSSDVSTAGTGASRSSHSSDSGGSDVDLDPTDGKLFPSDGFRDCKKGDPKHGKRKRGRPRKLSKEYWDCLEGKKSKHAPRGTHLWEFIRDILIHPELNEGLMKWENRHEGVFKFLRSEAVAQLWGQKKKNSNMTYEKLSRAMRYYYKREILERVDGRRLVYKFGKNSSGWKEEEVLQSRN
# Procedure, shortened: as §1
# CRX = CRX (Homo sapiens, UniProt O43186 1-299); conditions: protein: recombinant; tags: N-terminal GST; dsDNA, one strand shown
# Sequence of CRX (O43186 whole entry): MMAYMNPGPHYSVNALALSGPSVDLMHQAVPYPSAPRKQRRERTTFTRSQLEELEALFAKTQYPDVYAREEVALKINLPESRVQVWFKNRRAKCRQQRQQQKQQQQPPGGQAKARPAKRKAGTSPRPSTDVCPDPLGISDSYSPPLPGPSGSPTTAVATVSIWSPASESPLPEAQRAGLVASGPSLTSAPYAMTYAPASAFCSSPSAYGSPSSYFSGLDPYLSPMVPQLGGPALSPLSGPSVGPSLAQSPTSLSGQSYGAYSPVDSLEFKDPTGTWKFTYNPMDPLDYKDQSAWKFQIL
# Procedure, shortened: as §1
# ETV1 = ETV1 (Homo sapiens, UniProt P50549 1-477); conditions: protein: recombinant; tags: N-terminal GST; dsDNA, one strand shown
# Sequence of ETV1 (P50549 whole entry): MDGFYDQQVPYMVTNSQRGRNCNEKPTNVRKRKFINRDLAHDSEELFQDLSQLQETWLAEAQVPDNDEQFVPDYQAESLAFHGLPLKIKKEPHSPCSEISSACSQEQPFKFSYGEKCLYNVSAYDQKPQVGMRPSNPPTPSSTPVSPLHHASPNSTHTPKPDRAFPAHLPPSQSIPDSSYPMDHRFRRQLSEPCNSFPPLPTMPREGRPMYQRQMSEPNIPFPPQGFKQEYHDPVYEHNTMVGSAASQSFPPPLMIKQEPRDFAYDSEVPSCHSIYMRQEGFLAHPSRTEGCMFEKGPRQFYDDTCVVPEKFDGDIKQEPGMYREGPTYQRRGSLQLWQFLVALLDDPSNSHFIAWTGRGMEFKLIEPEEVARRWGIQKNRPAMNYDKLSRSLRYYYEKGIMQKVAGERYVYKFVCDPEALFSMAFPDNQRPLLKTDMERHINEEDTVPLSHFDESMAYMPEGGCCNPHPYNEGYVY
# Procedure, shortened: as §1
sequence,measurement,setting,value
CAATCT,binding signal,FLI1,"1.24 fold enrichment (6-mer frequency, TF over GST control)"
same,binding signal,ELK1,"1.18 fold enrichment (6-mer frequency, TF over GST control)"
same,binding signal,GABPA,"1.18 fold enrichment (6-mer frequency, TF over GST control)"
same,binding signal,ERG,"1.13 fold enrichment (6-mer frequency, TF over GST control)"
same,binding signal,ELF1,"1.22 fold enrichment (6-mer frequency, TF over GST control)"
same,binding signal,EHF,"1.17 fold enrichment (6-mer frequency, TF over GST control)"
same,binding signal,SPI1,"1.26 fold enrichment (6-mer frequency, TF over GST control)"
same,binding signal,SPIB,"1.23 fold enrichment (6-mer frequency, TF over GST control)"
same,binding signal,ELK3,"1.14 fold enrichment (6-mer frequency, TF over GST control)"
same,binding signal,FEV,"1.2 fold enrichment (6-mer frequency, TF over GST control)"
same,binding signal,ETV5,"1.21 fold enrichment (6-mer frequency, TF over GST control)"
same,binding signal,HSF1,"1.48 fold enrichment (6-mer frequency, TF over GST control)"
same,binding signal,SPIC,"1.19 fold enrichment (6-mer frequency, TF over GST control)"
same,binding signal,ELF4,"1.2 fold enrichment (6-mer frequency, TF over GST control)"
same,binding signal,ELK4,"1.2 fold enrichment (6-mer frequency, TF over GST control)"
same,binding signal,ETV2,"1.3 fold enrichment (6-mer frequency, TF over GST control)"
same,binding signal,ELF3,"1.19 fold enrichment (6-mer frequency, TF over GST control)"
same,binding signal,CRX,"1.42 fold enrichment (6-mer frequency, TF over GST control)"
same,binding signal,ETV1,"1.26 fold enrichment (6-mer frequency, TF over GST control)"
